Data taken from PubChem BioAssay (NCATS).
Results filed as inconclusive are left out. Activity calls are given as the source filed them. Unless noted, calls follow the shape of the dose curve; as a rule, active = well fitted curve in the direction sought with a large enough effect; inconclusive = small, poorly fitted or top-dose-only effect, or another doubt; inactive = no such curve, though single readings can be large; an effect the other way counts as inactive or inconclusive.

Tested on: not listed separately
Assay: Nrf2 qHTS screen for inhibitors: Validation (AID 493153; active = well fitted inhibition curve with a large enough effect in the main read-out, with a control signal flat, not every such curve was filed as active; as to activity change, negative = inhibition: % of control where 0% means no effect)
Settings: A549 ARE-Fluc reporter, 18-24 h; Potency: luciferase luminescence; viability change: measured here: cytotoxicity max response; luciferase luminescence, at 46.1 µM (top of the series); activity change, negative = inhibition: at the top concentration
Outline: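 A549 cells carrying ARE-firefly luciferase reporter, 5000 cells/well in 5% FBS OPTI-MEM, treated with compound over a concentration series for 18-24 h at 37 C. Luciferase luminescence gave Nrf2 activity; CellTiter-Fluor fluorescence gave viability.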

Row | SMILES | activity change, negative = inhibition | viability change
1 | CN[C@H](CC(=O)O)C(=O)O | 4.87% (inactive) | -4.15%
2 | CCCCCCCCCC[Si](C)(C)CCC(=O)NC(Cc1ccc(C)cc1)c1ccccc1 (stereo unspecified) | -5.59% (inactive) | -1.11%
3 | Cc1cccc(C)c1OCC(N)C(C)C (stereo unspecified) | 3.09% (inactive) | 4.6%
4 | Cn1ccnc1 | 17.2% (inactive) | 2.46%
5 | CCCn1c(=O)c2[nH]c(-c3ccc(S(=O)(=O)O)cc3)nc2n(CCC)c1=O | -6.95% (inactive) | -4.01%
6 | C#CC(N)CCC(=O)O (stereo unspecified) | -4.66% (inactive) | 2.08%
7 | COc1ccccc1N1CCN(CCCCNC(=O)c2ccc3ccccc3c2)CC1 | 9.43% (inactive) | 4.82%
8 | CCSC(=N)N | 9.62% (inactive) | 0.659%
9 | O=C(O)[C@H]1NCCC[C@H]1C(=O)O | 14.8% (inactive) | 11%
10 | CC(C)NC[C@H](O)COc1ccc(CC(N)=O)cc1 | -21.1% (inactive) | -0.176%
11 | CCC(=O)N1CCN(C(=O)c2ccccc2)CC1 | -18.6% (inactive) | 1.55%
12 | NC(=O)CNCCC(c1ccccc1)c1ccccc1 | -0.615% (inactive) | 12.7%
13 | Nc1ncnc2c1ncn2C1CCCO1 (stereo unspecified) | 9.96% (inactive) | 12.1%
14 | N=C(N)c1ccccc1 | 1.46% (inactive) | 6.8%
15 | O=C(O)/C=C/c1ccc(O)c(O)c1 | 7.46% (inactive) | 3.15%
16 | Cc1nc(N=Nc2ccc(C(=O)O)cc2)c(COP(=O)(O)O)c(C=O)c1O | 3.19% (inactive) | -9.24%
17 | CC[N+](CC)(CC)CC(=O)Nc1c(C)cccc1C | -16.3% (inactive) | -3.66%
18 | CCN1C(=O)C=CC1=O | 8.2% (inactive) | 1.81%
19 | O=C(O)CCC(=O)N1CCCC1C(=O)O (stereo unspecified) | -7.68% (inactive) | -2.91%
20 | O=C(O)C1CCNCC1 | 4.84% (inactive) | -14.4%

Tested on: not listed separately
Assay: qHTS for Inhibitors of Cell Surface uPA Generation: Validation Assay (AID 493164); also: 0% is about no effect
Settings: mouse cells, plasminogen activation; series mostly up to 38.3 µM; activity change: at the top concentration
Outline: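 RAW 264.7 cells (4000/well) were plated overnight, then exposed for 18 h at 37 C, 5% CO2 to compounds in a 7-point 1:5 titration (2.45 nM–38.3 uM final). Intracellular ATP was read by ATP-Lite luminescence.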

Row | SMILES | activity change
21 | N[C@@H](CCCC(=O)O)C(=O)O | -0.659% (inactive)
22 | CSC(N)=NCCC[C@H](N)C(=O)O | -0.681% (inactive)
23 | NCCCCN=C(N)N | 0.448% (inactive)
24 | C#CCn1c(=O)c2c(ncn2C)n(C)c1=O | 0.36% (inactive)
25 | O=C(O)Cc1c[nH]c2ccc(O)cc12 | -0.938% (inactive)
26 | COc1cc(N)c(Cl)cc1C(=O)OCCN1CCCCC1 | -0.652% (inactive)
27 | c1ccc(C2CN3CCSC3=N2)cc1 (stereo unspecified) | 0.0545% (inactive)
28 | NCCS(=O)O | -0.967% (inactive)
29 | Oc1ccc(Cn2cc[nH]c2=S)cc1 | -0.231% (inactive)
30 | COc1ccc(-c2ccc(N)[n+](CCCC(=O)O)n2)cc1 | -0.415% (inactive)
31 | CC(C)Cn1c(=O)n(C)c(=O)c2[nH]cnc21 | -0.593% (inactive)
32 | Cn1cc(C(F)(F)F)nc1-c1ccc(OCC(O)CNCCOc2ccc(O)c(C(N)=O)c2)cc1 (stereo unspecified) | -1.17% (inactive)
33 | Cn1c(=O)c2c(nc(/C=C/c3cccc(Cl)c3)n2C)n(C)c1=O | -0.0602% (inactive)
34 | Cn1cc(C(=O)OCC2CCN(CCNS(C)(=O)=O)CC2)c2ccccc21 | -0.989% (inactive)
35 | NC/C=C\C(=O)O | 0.28% (inactive)
36 | Nc1ccc(-c2nc3ccc(-c4nc5ccc(N)cc5[nH]4)cc3[nH]2)cc1 | -0.482% (inactive)
37 | NC(=O)c1cc[n+](CC2=C(C(=O)O)N3C(=O)[C@@H](NC(=O)[C@@H](c4ccccc4)S(=O)(=O)[O-])[C@H]3SC2)cc1 | 0.5% (inactive)
38 | N[C@@H](Cc1c[nH]c2ccccc12)C(=O)O | -0.29% (inactive)
39 | CN[C@H](CC(=O)O)C(=O)O | -0.738% (inactive)

Row | SMILES | activity change
40 | CCCCCCCCCC[Si](C)(C)CCC(=O)NC(Cc1ccc(C)cc1)c1ccccc1 (stereo unspecified) | -0.65% (inactive)
41 | Cc1cccc(C)c1OCC(N)C(C)C (stereo unspecified) | 0.106% (inactive)
42 | Cn1ccnc1 | -2.18% (inactive)
43 | CCCn1c(=O)c2[nH]c(-c3ccc(S(=O)(=O)O)cc3)nc2n(CCC)c1=O | -0.748% (inactive)
44 | C#CC(N)CCC(=O)O (stereo unspecified) | 0.509% (inactive)
45 | COc1ccccc1N1CCN(CCCCNC(=O)c2ccc3ccccc3c2)CC1 | -0.0151% (inactive)
46 | CCSC(=N)N | -1.27% (inactive)
47 | O=C(O)[C@H]1NCCC[C@H]1C(=O)O | 0.364% (inactive)
48 | CC(C)NC[C@H](O)COc1ccc(CC(N)=O)cc1 | 1.24% (inactive)
49 | CCC(=O)N1CCN(C(=O)c2ccccc2)CC1 | 0.71% (inactive)
50 | NC(=O)CNCCC(c1ccccc1)c1ccccc1 | -0.522% (inactive)
51 | Nc1ncnc2c1ncn2C1CCCO1 (stereo unspecified) | -1.18% (inactive)
52 | N=C(N)c1ccccc1 | -0.937% (inactive)
53 | O=C(O)/C=C/c1ccc(O)c(O)c1 | -0.454% (inactive)
54 | Cc1nc(N=Nc2ccc(C(=O)O)cc2)c(COP(=O)(O)O)c(C=O)c1O | 0.389% (inactive)
55 | CC[N+](CC)(CC)CC(=O)Nc1c(C)cccc1C | 0.142% (inactive)
56 | CCN1C(=O)C=CC1=O | -0.737% (inactive)
57 | O=C(O)CCC(=O)N1CCCC1C(=O)O (stereo unspecified) | -0.0274% (inactive)
58 | O=C(O)C1CCNCC1 | -0.876% (inactive)

Target: Galactokinase (Homo sapiens) (UniProt P51570)
Sequence (P51570 whole entry, looked up): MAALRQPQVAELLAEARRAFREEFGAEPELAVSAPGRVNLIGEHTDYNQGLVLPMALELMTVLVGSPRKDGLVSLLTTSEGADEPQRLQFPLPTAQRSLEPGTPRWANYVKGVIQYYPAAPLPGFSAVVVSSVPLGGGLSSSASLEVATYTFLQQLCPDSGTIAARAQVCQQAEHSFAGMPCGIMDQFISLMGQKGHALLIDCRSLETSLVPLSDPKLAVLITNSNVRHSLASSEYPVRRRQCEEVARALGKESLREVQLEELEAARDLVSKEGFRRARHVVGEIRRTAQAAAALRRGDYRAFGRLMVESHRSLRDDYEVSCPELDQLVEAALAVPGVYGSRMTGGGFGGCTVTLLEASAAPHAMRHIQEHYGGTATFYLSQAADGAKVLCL
Assay: qHTS Validation Assay for Inhibitors of Human Galactokinase (GALK) (AID 493189); also: 0% is about no effect
Settings: purified human GALK enzyme activity, qHTS 7-point titration; series mostly up to 57.5 µM; activity change, negative = inhibition: at the top concentration
Outline: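 GALK (5 nM) with 35 uM ATP and 100 uM galactose in HEPES pH 8.0 with MgCl2, NaCl, DTT and BSA. Reaction ran 1 h at room temperature. Residual ATP read by Kinase-Glo Plus luminescence.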

Row | SMILES | activity change, negative = inhibition | Potency
59 | N[C@@H](CCCC(=O)O)C(=O)O | 1.06% (inactive) | –
60 | CSC(N)=NCCC[C@H](N)C(=O)O | -1.79% (inactive) | –
61 | NCCCCN=C(N)N | -4.45% (inactive) | –
62 | C#CCn1c(=O)c2c(ncn2C)n(C)c1=O | 2.74% (inactive) | –
63 | O=C(O)Cc1c[nH]c2ccc(O)cc12 | -3.18% (inactive) | –
64 | COc1cc(N)c(Cl)cc1C(=O)OCCN1CCCCC1 | 2.1% (inactive) | –
65 | c1ccc(C2CN3CCSC3=N2)cc1 (stereo unspecified) | 0.484% (inactive) | –
66 | NCCS(=O)O | -3.13% (inactive) | –
67 | Oc1ccc(Cn2cc[nH]c2=S)cc1 | -5.03% (inactive) | –
68 | COc1ccc(-c2ccc(N)[n+](CCCC(=O)O)n2)cc1 | -3.7% (inactive) | –
69 | CC(C)Cn1c(=O)n(C)c(=O)c2[nH]cnc21 | -4.98% (inactive) | –
70 | Cn1cc(C(F)(F)F)nc1-c1ccc(OCC(O)CNCCOc2ccc(O)c(C(N)=O)c2)cc1 (stereo unspecified) | 3.4% (inactive) | –
71 | Cn1c(=O)c2c(nc(/C=C/c3cccc(Cl)c3)n2C)n(C)c1=O | 3.82% (inactive) | –
72 | Cn1cc(C(=O)OCC2CCN(CCNS(C)(=O)=O)CC2)c2ccccc21 | -3.59% (inactive) | –
73 | NC/C=C\C(=O)O | 1.02% (inactive) | –
74 | Nc1ccc(-c2nc3ccc(-c4nc5ccc(N)cc5[nH]4)cc3[nH]2)cc1 | -0.142% (inactive) | –
75 | NC(=O)c1cc[n+](CC2=C(C(=O)O)N3C(=O)[C@@H](NC(=O)[C@@H](c4ccccc4)S(=O)(=O)[O-])[C@H]3SC2)cc1 | 2.08% (inactive) | –
76 | N[C@@H](Cc1c[nH]c2ccccc12)C(=O)O | -0.0442% (inactive) | –
77 | CN[C@H](CC(=O)O)C(=O)O | 4.7% (inactive) | –

Row | SMILES | activity change, negative = inhibition | Potency
78 | CCCCCCCCCC[Si](C)(C)CCC(=O)NC(Cc1ccc(C)cc1)c1ccccc1 (stereo unspecified) | 3.54% (inactive) | –
79 | Cc1cccc(C)c1OCC(N)C(C)C (stereo unspecified) | 5.23% (inactive) | –
80 | Cn1ccnc1 | 11.4% (inactive) | –
81 | CCCn1c(=O)c2[nH]c(-c3ccc(S(=O)(=O)O)cc3)nc2n(CCC)c1=O | -2.13% (inactive) | –
82 | C#CC(N)CCC(=O)O (stereo unspecified) | 3.05% (inactive) | –
83 | COc1ccccc1N1CCN(CCCCNC(=O)c2ccc3ccccc3c2)CC1 | -3.35% (inactive) | –
84 | CCSC(=N)N | -11.2% (inactive) | –
85 | O=C(O)[C@H]1NCCC[C@H]1C(=O)O | -13.1% (inactive) | –
86 | CC(C)NC[C@H](O)COc1ccc(CC(N)=O)cc1 | – | inactive
87 | CCC(=O)N1CCN(C(=O)c2ccccc2)CC1 | 1.15% (inactive) | –
88 | NC(=O)CNCCC(c1ccccc1)c1ccccc1 | 2.3% (inactive) | –
89 | Nc1ncnc2c1ncn2C1CCCO1 (stereo unspecified) | 3.43% (inactive) | –
90 | N=C(N)c1ccccc1 | -1.7% (inactive) | –
91 | O=C(O)/C=C/c1ccc(O)c(O)c1 | 0.386% (inactive) | –
92 | Cc1nc(N=Nc2ccc(C(=O)O)cc2)c(COP(=O)(O)O)c(C=O)c1O | 5.31% (inactive) | –
93 | CC[N+](CC)(CC)CC(=O)Nc1c(C)cccc1C | 2.59% (inactive) | –
94 | CCN1C(=O)C=CC1=O | 3.53% (inactive) | –
95 | O=C(O)CCC(=O)N1CCCC1C(=O)O (stereo unspecified) | -1.41% (inactive) | –
96 | O=C(O)C1CCNCC1 | 5.1% (inactive) | –
